Screening results (PubChem BioAssay)
Most compounds without a hit are left out; they make up all but 4.7% or so of the library.
D1 antagonist: Antagonist of Human D 1 Dopamine Receptor: qHTS; D(1A) dopamine receptor (Homo sapiens), P21728; HEK293 TREx D1 cells, calcium flux, dopamine EC80; active compounds read low; activity change, negative = inhibition, % at 10 µM; actives 3.2% (n = 360,000); in the data active means activity change below about -30%; further: on the % scale 0 is the no-effect control and ±100 the full control effect
Target sequence (P21728 whole entry, looked up): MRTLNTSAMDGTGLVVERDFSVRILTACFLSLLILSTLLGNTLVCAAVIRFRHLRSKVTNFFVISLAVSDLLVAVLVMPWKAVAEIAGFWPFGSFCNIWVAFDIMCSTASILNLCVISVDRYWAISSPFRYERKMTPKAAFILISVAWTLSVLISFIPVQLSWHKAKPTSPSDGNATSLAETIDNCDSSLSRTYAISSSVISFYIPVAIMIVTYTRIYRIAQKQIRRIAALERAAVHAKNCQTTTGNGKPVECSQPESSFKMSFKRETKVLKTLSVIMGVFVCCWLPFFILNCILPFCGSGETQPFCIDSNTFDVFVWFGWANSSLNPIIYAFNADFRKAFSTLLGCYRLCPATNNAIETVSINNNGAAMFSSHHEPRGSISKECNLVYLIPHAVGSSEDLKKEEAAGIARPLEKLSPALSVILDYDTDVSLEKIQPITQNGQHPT
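Using tetracycline-induced force-coupled D1 Hek293 cells and a calcium dye, signals were followed for 180 s after compound, then for 180 s after EC80 dopamine, to detect inhibitors.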
TRHR agonist-1: qHTS for Small Molecule Agonists and Allosteric Enhancers of Human TRH Receptor: Primary Screen for Agonists; Thyrotropin-releasing hormone receptor (Homo sapiens), P34981; TRHR cells, calcium flux fluo-8, FDSS agonist mode; activation, % at 2 µM; actives 0.18% (n = 360,000); AID 493084, 2011; further: 0% is about no effect
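TRHR-expressing cells loaded with fluo-8 calcium dye; 23 nL library compound pin-transferred, kinetic FDSS fluorescence (Ex 480/Em 530) recorded about 180 s for agonist-induced calcium release, before a 10 nM TRH EC20 addition for potentiator mode.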
TRHR enhancer-1: qHTS for Small Molecule Agonists and Allosteric Enhancers of Human TRH Receptor: Primary Screen for Enhancers; Thyrotropin-releasing hormone receptor (Homo sapiens), P34981; TRHR cells, fluo-8 calcium fluorescence, EC20 TRH enhancement; enhancement, % at 2 µM; actives 0.66% (n = 360,000); AID 493056, 2011; in the data active means enhancement above about 30%; further: 0% is about no effect
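TRHR-expressing cells loaded with fluo-8 calcium dye were read kinetically (ex 480/em 530) during compound addition, then stimulated with an EC20 of TRH (10 nM final). Enhancement of the Gq-mediated intracellular calcium response was scored.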
D1 agonist: Allosteric Agonists of the Human D1 Dopamine Receptor: qHTS | D(1A) dopamine receptor (Homo sapiens), P21728 | activation, % at 2 µM | HEK293 T-REx D1 cells, calcium flux, agonist mode | actives 1% (n = 360,000); further: 0% is about no effect
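Agonism was scored from calcium flux recorded over 180 s (1 read/s) after pintool compound addition, following a 10-cycle baseline. Cells were inducible force-coupled HEK293 TREx D1, plated overnight at 30 C and loaded with no-wash calcium dye.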
D1 PAM: Potentiators of Human D1 Dopamine Receptor: qHTS. D(1A) dopamine receptor (Homo sapiens), P21728. HEK293 TREx D1 cells, calcium flux, dopamine EC20 potentiation. potentiation, % at 10 µM. actives 0.036% (n = 360,000). AID 504651, 2011; in the data active means potentiation above about 30%; further: 0% is about no effect
TRHR enhancer-2: qHTS for Small Molecule Agonists and Allosteric Enhancers of Human TRH Receptor: Confirmation Screen for Enhancers | 970 tested, under 10 active | shares compounds with TRHR enhancer-1 | activity change, negative = inhibition, % at 46.1 µM | TRH receptor cell assay, enhancer confirmation qHTS | AID 493076, 2011; active means well fitted curve in the direction sought with a large enough effect; inconclusive means small, poorly fitted or top-dose-only effect, or another doubt; inactive means no such curve, though single readings can be large; an effect the other way counts as inactive or inconclusive;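 further: compound effect scored on response to added TRH at EC20 of 10 nM; 0% is about no effect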
TRHR agonist-2: qHTS for Small Molecule Agonists and Allosteric Enhancers of Human TRH Receptor: Confirmation Screen for Agonists; actives 8% (n = 970); Potency, µM (doses to about 46.1 µM), for inactives: at the top dose activation, most hits filed as activators; shares compounds with TRHR enhancer-1; AID 493078, 2011; TRHR-expressing cells, agonist activation read-out; active means well fitted curve in the direction sought with a large enough effect; inconclusive means small, poorly fitted or top-dose-only effect, or another doubt; inactive means no such curve, though single readings can be large; an effect the other way counts as inactive or inconclusive; further: potency means the concentration at half of the fitted maximal effect; 0% is about no effect; nearly all actives have a fitted effect of over 75% in size
Active calls of the source: *; ? = inconclusive; . = not tested or not shown; ! = not confirmed by another sample. Unless noted, no stated cut-off is given here; in the data, active means activation above about 30%; inactive means the rest.

SMILES	D1 antagonist	TRHR agonist-1	TRHR enhancer-1	D1 agonist	D1 PAM	others
Cn1c(O)c(C=Nc2ccc(Br)cc2)c(=O)n(C)c1=O	-10.0	-1.1	-2.7	0.9	-15.4
CCc1ccccc1N1C(=O)/C(=C/c2ccc(N3CCN(C)CC3)o2)C(=O)NC1=S	2.0	16.7	11.8	70.8*	-4.3
CN1CCN(c2ccc([N+](=O)[O-])c(NCc3ccco3)c2)CC1	-31.2*	-0.1	4.1	0.2	-5.7
Cc1ccc(Cn2cccc(C(=O)Nc3nc4ccc(C)cc4s3)c2=O)cc1	.	-0.7	5.4	0.5	-0.7
Clc1ccc(C(OCCN2CCCCC2)c2ccccc2)cc1 (configuration not stated)	-15.6	0.2	0.4	8.6	-4.5
CCN(CC)c1ccc(N=Cc2c(O)n(CCc3ccc(OC)c(OC)c3)c(=O)[nH]c2=O)cc1	3.0	4.8	2.7	40.2*	6.8
CCN(CC)C(=O)c1ccc(NC(=O)CCn2nc(-c3ccc(C)cc3)c3ccccc3c2=O)cc1	-13.3	-0.1	16.8	0.9	-6.8
Cc1ccc(-n2c(/C=C/c3ccc(Br)s3)nc3ccccc3c2=O)cc1C	38.2	0.6	-18.9	2.9	-2.2
Nc1cc(Cl)c2nonc2c1[N+](=O)[O-]	-31.5*	0.5	-3.2	1.3	-0.3
COc1ccccc1OP(=O)(Nc1ccc(Br)cc1)Oc1ccccc1OC	-46.6*	0.5	5.9	5.7	-4.5
O=C1NC(=O)N(c2ccc3c(c2)OCO3)C(=O)/C1=C\c1ccc(N2CCCCC2)o1	-0.4	17.2	-0.5	49.7*	-1.5
CCC1(C)OC(c2ccccc2)=C/C(=C/C=C2C(=O)NC(=O)NC2=O)O1 (configuration not stated)	-6.6	41.1*	-4.2	108.1*	-5.0	TRHR enhancer-2=-2.7;TRHR agonist-2=?
CCN(CC)c1ccc(N=Cc2c(O)n(Cc3ccco3)c(=O)[nH]c2=O)cc1	-2.5	9.4	0.7	31.0*	-1.6
C[C@H]1OC[C@@H](C[N+](C)(C)C)O1	18.9	41.0*	-1.9	47.0*	-3.0
CC(=O)O[C@H]1[C@H]2O[C@]23[C@@H]2CC[C@]4(O)C[C@@H](O)CC[C@]4(C)C2CC[C@]3(C)[C@H]1c1ccc(=O)oc1 (some centres not stated)	-16.3	-0.3	-0.1	-0.6	8.4
Cn1c(=O)n(C)c2cc(CNCCc3ccccc3)ccc21	-14.6	1.3	4.3	11.5	-0.9
CN(c1ccc(OCC(=O)N2CCN(C/C=C/c3ccccc3)CC2)cc1)S(=O)(=O)c1cccs1	-42.9*	0.6	-5.7	9.7	-1.1
Cc1ccc(-n2c(=O)[nH]c3ccc(Br)cc3c2=O)cc1	-9.3	-0.1	-4.2	0.0	-0.6
CCn1c(O)c(C=Nc2ccc(S(N)(=O)=O)cc2)c(=O)[nH]c1=S	-0.7	0.8	4.1	2.0	7.0
COc1ccc(-c2nc(CN3C(=O)CN=C(c4ccccc4)c4ccccc43)c(C)o2)cc1OC	-30.6*	-0.7	-1.1	3.9	-3.6
O=c1[nH]c(=O)n(Cc2ccc(F)cc2)c(O)c1C=Nc1ccc(Cl)cc1	-1.2	1.4	-6.6	3.5	-5.0
COc1ccc(OCC(=O)N2CCN(CCc3ccccn3)CC2)cc1	-19.2	0.9	4.4	-0.8	0.8
COc1ccc(N2C(=O)NC(=O)/C(=C\c3ccccc3[N+](=O)[O-])C2=O)cc1	-2.5	0.9	3.8	0.8	-0.4
COc1cc(/C=C/c2nc3ccccc3c(=O)n2-c2ccc(Br)c(C)c2)ccc1O	-0.3	15.9	-11.9	16.5	-0.5
CC(C)CNP(=S)(c1ccccc1)C(C)(C)C (configuration not stated)	4.9	0.3	43.1*	1.3	-2.2	TRHR enhancer-2=-10.9;TRHR agonist-2=1.2%
SMILES	D1 antagonist	TRHR agonist-1	TRHR enhancer-1	D1 agonist	D1 PAM	others
Cc1ccccc1N1C(=O)NC(=O)/C(=C/c2ccc(N3CCOCC3)o2)C1=O	-0.9	8.4	-5.0	14.5	-0.9
NNC(=O)c1ccc(O)cc1	13.9	0.0	46.6*	1.0	1.3	TRHR enhancer-2=12.5;TRHR agonist-2=-0.7%
CCc1ccc(-n2nc(C)c3c2NC(=O)CSC3c2ccc(C(=O)OC)cc2)cc1 (configuration not stated)	-42.8*	-0.1	6.7	9.4	1.1
Cc1ccc(-n2nc(C)c3c2NC(=O)CSC3c2ccc(O)cc2)cc1Cl (configuration not stated)	1.2	-0.2	-0.1	-0.7	0.3
O=C1NC(=O)N(c2cccc(Cl)c2)C(=O)/C1=C\c1ccc(Sc2nc3ccccc3[nH]2)o1	-5.3	47.2*	22.3	63.5*	2.5	TRHR enhancer-2=7.4;TRHR agonist-2=?
COc1cc2c(cc1OC)C(C1c3cc4c(cc3CCN1C)OCO4)OC2=O (configuration not stated)	6.0	0.6	-7.2	1.2	-3.3
O=C(N/N=C/c1c(O)n(CCc2ccccc2)c(=O)[nH]c1=O)c1ccncc1	-36.9*	0.9	4.2	-0.9	1.9
COCCNC(=O)c1c(NC(=O)c2ccc(Br)o2)n(Cc2ccccc2)c2nc3ccccc3nc12	-3.6	7.8	-8.2	37.1*	-2.2
OC(COCc1ccc(Cl)cc1)CN1CC=C(c2ccccc2)CC1 (configuration not stated)	-7.7	-0.6	9.5	29.3	-6.5
O=S1(=O)N(Cc2ccccc2)CCCN1Cc1ccc(F)cc1Cl	-43.9*	0.9	19.9	9.8	-3.2
Cn1c(O)c(/C=C/C=Nc2ccccc2)c(=O)n(C)c1=S	1.7	44.6*	16.6	64.1*	4.5	TRHR enhancer-2=-10.5;TRHR agonist-2=30.0%
Cn1c(O)c(/C=C2/C=CC=N2)c(=O)[nH]c1=O	1.1	1.1	-3.9	1.7	-3.3
COc1ccc(CCn2c(O)c(C=Nc3ccc(F)cc3)c(=O)[nH]c2=O)cc1OC	0.0	0.1	37.7*	6.8	-5.0
COc1cccc(NC(=O)Cn2cc(C(=O)c3ccccc3)c3ccccc32)c1	4.5	1.3	2.0	6.2	-1.2
CN1C(=O)C(=Cc2ccc(N3CCCCCC3)o2)C(=O)N(C)C1=S	4.2	25.3	7.6	27.1	0.7
O=C(Nc1ccccc1F)OC1CN2CCC1CC2 (configuration not stated)	7.3	0.3	4.4	1.8	1.8
COc1ccc(CCNCc2ccc(Br)cc2)cc1OC	-10.8	-0.4	14.3	42.9*	-9.1
